# Shown are actives, neighbours in structure and some others; about 0.36% of the full set was active somewhere.
# PTHR1 agonist: qHTS for PTHR1 Agonists: Primary Screen; Parathyroid hormone/parathyroid hormone-related peptide receptor (Homo sapiens), Q03431; HEK293 GP2 PTHR1 cells, GloSensor cAMP luminescence, 1 h; Potency, µM (titrated, usually from 115 µM), inactives show top-dose activation, hits mostly activators; actives 0.075% (n = 410,000); AID 743266, 2014; also: potency is read from the fitted curve at half-maximal effect; nearly all actives have a fitted effect of over 55% in size
# Target sequence (Q03431 whole entry, looked up): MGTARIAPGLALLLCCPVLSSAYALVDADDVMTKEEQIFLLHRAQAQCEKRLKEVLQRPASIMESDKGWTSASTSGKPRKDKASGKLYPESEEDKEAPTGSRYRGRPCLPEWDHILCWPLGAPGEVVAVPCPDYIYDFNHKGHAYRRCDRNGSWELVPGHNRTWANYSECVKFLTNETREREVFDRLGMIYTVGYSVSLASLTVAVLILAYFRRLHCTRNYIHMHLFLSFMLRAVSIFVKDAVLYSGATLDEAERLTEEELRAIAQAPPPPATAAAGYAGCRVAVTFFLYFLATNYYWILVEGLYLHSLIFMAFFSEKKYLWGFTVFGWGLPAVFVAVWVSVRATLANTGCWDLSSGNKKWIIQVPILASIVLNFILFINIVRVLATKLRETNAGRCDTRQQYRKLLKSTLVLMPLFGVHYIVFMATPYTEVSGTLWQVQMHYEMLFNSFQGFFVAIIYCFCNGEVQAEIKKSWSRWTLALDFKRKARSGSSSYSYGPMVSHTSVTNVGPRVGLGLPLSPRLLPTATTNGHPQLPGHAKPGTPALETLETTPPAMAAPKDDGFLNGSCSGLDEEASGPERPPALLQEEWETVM
#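 HEK-293-derived GP2 cells expressing PTHR1 and a GloSensor cAMP reporter, 3,000/well, plated overnight, given luciferin plus IBMX (each 0.5 mM as added) for 1 h at 37 °C, then compound for 1 h at 37 °C. Luminescence was read after 15 min at room temperature.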
# MmCpn inh: Inhibitors of TCP-1 ring complex (TRiC) of Methanococcus maripaludis (MmCpn): qHTS; Chaperonin Mm-Cpn (Methanococcus maripaludis); purified Mm-Cpn ATPase, ADP Transcreener TR-FRET; Potency, µM (series often up to 76.9 µM), for the others: at the top dose activity, negative = inhibition, usual class: inhibitors; actives 0.031% (n = 330,000); AID 504842, 2011; also: potency is read from the fitted curve at half-maximal effect; % is scaled to controls: 0 for no effect and ±100 for the full control effect; nearly all actives have a fitted effect of over 80% in size
#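 Compound-treated chaperonin, 25 nM final, turns over 10 uM ATP at 37°C for 30 min following a 10 min preincubation; ADP generated competes with ADP-d2 for Eu-cryptate antibody, lowering FRET.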
# CCT modulator: High-Throughput Screening for Modulators of Cytosolic Chaperonin Activity; purified chaperonin ATPase assay, HTRF ADP detection, 30 min; AID 651819, 2012; activity change, % (test concentration not listed), hits read low; actives 0.3% (n = 360,000); in the data active = activity change below about -30%; also: % is scaled to controls: 0 for no effect and ±100 for the full control effect
#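 First, chaperonin was dispensed at 40 nM or 20 nM final depending on batch activity. Next, compounds were pinned at 76 uM and ATP added at 10 uM. After 30 min at 37 °C, ADP detection reagents ran 30 min at ambient temperature.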
# ERG-DNA inh: qHTS for Small Molecule Inhibitors of the ERG Ets/DNA interaction. actives 0.028% (n = 370,000). Potency, µM (titrated, usually from 76.9 µM), inactives show top-dose FP activity, negative = inhibition, usual class: inhibitors. fluorescence polarization, His-ERG Ets domain / labelled DNA. AID 624246, 2012. Transcriptional regulator ERG (Homo sapiens), P11308; active = well fitted inhibition curve with a large enough effect in the polarisation, with a control signal flat; inconclusive = small, poorly fitted or top-dose-only effect, or effect the other way, or a change in a side signal; inactive = no such curve, though single readings can be large or run the other way; the % refers to the polarisation;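 also: polarization taken with two DNA probes labelled with fluorescein and Texas red; potency is read from the fitted curve at half-maximal effect; % of control where 0% means no effect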
#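 His-tagged ERG Ets domain (1 uM in the protein solution; 300mM KCl, 50mM Tris-HCl, 1mM EDTA, 1mM DTT, pH 7.5) received compound, then a probe mix of 5 nM fluorescein-DNA and 100nM Texas-615-DNA. Fluorescence polarization was read for both dyes.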
# RGS4 inhibitor: Inhibitors of Regulator of G Protein Signaling (RGS) 4: qHTS. Transcreener GDP fluorescence polarization, RGS4-accelerated GTP hydrolysis. Potency, µM (highest dose often 114 µM), inactives show at the highest dose activity change, negative = inhibition, usual class: inhibitors. actives 0.039% (n = 390,000); also: potency is read from the fitted curve at half-maximal effect; % is scaled to controls: 0 for no effect and ±100 for the full control effect; nearly all actives have a fitted effect of over 75% in size
#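 MLSMR compounds (23 nl, pin-transferred) preincubated 10 min at room temperature with a 500nM (2x) first reagent, then RGS4 at 900nM (2x) plus Transcreener GDP mix added; fluorescence polarization (620/688 nm) read before and after 90 min at 30 °C.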
# An asterisk follows results filed as active; i = inactive; u = inconclusive; x = no result given; ! = not active in a repeat; [ ] = dose if it differs, or a comment. Unless noted, calls follow the shape of the dose curve; as a rule, active = well fitted curve in the direction sought with a large enough effect; inconclusive = small, poorly fitted or top-dose-only effect, or another doubt; inactive = no such curve, though single readings can be large; an effect the other way counts as inactive or inconclusive.
SMILES,PTHR1 agonist,MmCpn inh,CCT modulator,ERG-DNA inh,RGS4 inhibitor
C[n+]1c(-c2ccccc2)c2cc(N)ccc2c2ccc(N)cc21,-2.9%,-24.1%,0.2,14.1µM*,-1.2%
Cc1cc(OCC(=O)N2C[C@H]3C[C@@H](C2)c2cccc(=O)n2C3)c2c(C)c(C)c(=O)oc2c1,-94.9%,-5.0%,-59.0*,7.0%,-21.1%
C[C@]12CC[C@H](O)CC1=CCC1C2CC[C@@]2(C)C1CC[C@@H]2OCc1ccccc1 (stereo partly specified),i,-7.0%,-32.3*,6.6%,1.5%
Cc1cccc(-n2c(O)c(/C=C3/C(c4ccccc4)=Nc4ccccc43)c(=O)[nH]c2=O)c1,-37.9%,-1.5%,-44.4*,12.9%,-47.5%
CC(=O)c1ccc(N2CCN(S(=O)(=O)c3cc(-c4onc(C)c4C)ccc3C)CC2)cc1,-48.4%,x,x,-0.8%,-0.9%
O=[N+]([O-])c1ccc(N2CCCCCC2)c2nonc12,i,1.4%,1.1,u,19.7%
N#CC(C#N)=Cc1ccc(N2CCCC2)cc1,-37.3%,-5.2%,-45.8*,-15.4%,8.9%
Cc1ccc(NC(=O)c2ncn(CC(=O)NCc3ccc4c(c3)OCO4)n2)cc1C,-21.3%,0.8%,-2.3,9.5%,-0.7%
CC(=O)C1C(N2CC2)CC2C3CCC4=CC(=O)CCC4(C)C3CCC21C (stereo unspecified),i,x,-1.5,x,-6.4%
COC(=O)c1c(Sc2ccccc2)c2ccccc2n1C,-31.9%,-9.1%,0.0,3.2%,-52.4%
CCOC(=O)C1CCN(/C=C2/C(=O)NC(=S)N(c3cccc(OC)c3)C2=O)CC1,i,-0.2%,-42.2*,1.0%,-18.6%
CN1CCN(CC#CCOc2ccc(Cl)cc2)CC1,i,-0.4%,-6.2,-0.1%,8.5%
CCCN1C2CCCC1CC(NC(C)=O)C2 (stereo unspecified),-22.1%,0.5%,-32.8*,-1.0%,8.4%
Brc1c(NC2=NCCN2)ccc2nccnc12,x,-3.0%,x,x,18.9µM*
Cc1cc2ccccc2n1CCNC(=O)Cc1ccccc1,i,-7.3%,0.6,35.5µM*,-14.1%
Fc1ccc(C(OCCN2CCN(CCCc3ccccc3)CC2)c2ccc(F)cc2)cc1,-92.5%,x,x,x,37.7µM*!
O=C1CN=C(c2ccccc2)c2ccccc2N1,-7.6%,-0.7%,-53.1*,-19.5%,-10.2%
C=CCN1C[C@H](C)N([C@H](c2ccc(C(=O)N(CC)CC)cc2)c2cccc(O)c2)C[C@H]1C,x,x,x,x,-151.2%[56.9 µM]
CN1CCN(c2ccc(C=O)cc2)CC1,i,0.7%,-0.3,0.3%,-14.3%
CCCCn1c(NC(=O)c2ccc(Br)o2)c(C(=O)OCC)c2nc3ccccc3nc21,i,-16.7%,-0.8,4.5%,-40.8%
CC(Cc1cccc(C(F)(F)F)c1)NCCCc1ccccc1 (stereo unspecified),x,x,x,x,i
O=C(O)c1cccc2c1NC(c1cccc([N+](=O)[O-])c1)C1CC(Sc3ccccc3[N+](=O)[O-])C(Cl)C21 (stereo unspecified),-46.6%,2.3%,-46.2*,-6.8%,-49.3%
CC1=CC(=C2C(=O)NC(=O)NC2=O)C=C(C(F)(F)F)N1C(C)C,28.2µM*,-1.2%,-0.2,-1.2%,-17.0%
Cc1ccc(NC(=O)c2cnc3sc(N4CCOCC4)nn3c2=O)cc1N(C)C,-94.8%,x,x,-2.4%,-6.5%
COc1cccc(-n2c(/C=C/c3ccccc3O)nc3ccccc3c2=O)c1,-14.0%,x,x,0.9%,-7.6%
SMILES,PTHR1 agonist,MmCpn inh,CCT modulator,ERG-DNA inh,RGS4 inhibitor
CCCOc1ccc2[nH]cc(C3=CCNCC3)c2n1,x,x,x,x,9.8%[56.9 µM]
CCCN1CCc2cccc3c2C1Cc1ccc(O)c(O)c1-3 (stereo unspecified),x,x,x,x,i
COP(=O)(C#Cc1ccccc1)C(O)c1ccc(Br)cc1 (stereo unspecified),-17.3%,-1.0%,-104.6*,0.3%,-9.8%
CCC(Sc1ccccc1)C(=O)OC1CC2CCC(C1)N2C (stereo unspecified),x,x,x,x,i
CCCCn1c(NS(=O)(=O)c2ccccc2)c(C(=O)OCC)c2nc3ccccc3nc21,-33.3%,44.7µM*,-2.4,-8.4%,-17.3%
c1ccc(CCCN2CCN(CCOC(c3ccccc3)c3ccccc3)CC2)cc1,-68.3%,x,-3.3,-18.2%,1.1%[56.9 µM]
N[C@@]1(C(=O)O)CC[C@H](C(=O)O)C1,x,x,x,x,i
N#CC(C#N)=Cc1ccc(O)c(O)c1,-40.8%,-1.4%,-3.8,-2.1%,18.9µM*!
CCN1C[C@]2(COC)CC[C@H](O)[C@@]34C5C[C@H]6[C@H](O)C5[C@](O)(C[C@H]6OC)[C@@H]([C@H](OC)C23)[C@@H]14 (stereo partly specified),-14.7%,x,-0.2,-4.4%,-4.8%
COc1ccc(N2C(=O)CC(N3CC=C(c4ccccc4)CC3)C2=O)cc1 (stereo unspecified),-1.0%,-2.3%,-61.2*,12.0%,-26.5%
COC[C@H]([C@@H](O)[C@@H](O)C(=O)NCC[C@@H](C)c1nc(/C=C/C[C@H]2OC3(C[C@H](O)[C@H]2C)OC([C@@H](C[C@@H](O)[C@@H](C)[C@@H](O)[C@@H](C)/C=C(C)/C(C)=C/C=C/C(C)=C\C#N)OC)[C@@H](OP(=O)(O)O)C3(C)C)co1)N(C)C (stereo partly specified),x,x,x,x,i
CCOP(=S)(OCC)c1ccc(N(C)C)cc1,17.8µM*,0.2%,-2.0,7.6%,-26.7%
Cc1cc(-c2nnn(CCCOC(C)(C)C)c2C)ccc1-c1cn(CCCOC(C)(C)C)nn1,-86.4%,x,0.6,x,x
NCC(O)c1cc(O)c(O)cc1F (stereo unspecified),i,-1.7%,0.7,-11.6%,18.9µM*!
O=C1CS[C@@H](c2ccccc2Cl)c2cc(Cl)ccc2N1,x,x,x,x,i
CC(=O)OCOCC(=O)OCO[P+](=O)C(OCOC(C)=O)c1cc([N+](=O)[O-])ccc1Oc1ccc(Br)cc1 (stereo unspecified),x,x,x,x,i

# Compound activity: PubChem, National Center for Advancing Translational Sciences (NCATS)
